Compounds without any hit were thinned out: in the full panel of roughly 83,000, 20% have a hit.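 The endpoint reported here, percent growth, reads 100 for growth as untreated, 0 for no net growth and -100 for all cells dead.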 Activity calls are given as the source filed them. Rule for the calls: active = growth percent below 10; inactive = the rest.
Legend:
Assay in all cases: NCI-60 one-dose screen, 48 h (100 = growth as untreated, 0 = no growth, -100 = all killed)
A549/ATCC NSCLC = details: 10 µM unless noted
DU-145 prostate = details: 10 µM unless noted
RXF 393 renal = details: 10 µM unless noted
SF-295 CNS = details: 10 µM unless noted
SF-539 CNS = details: 10 µM unless noted
UACC-257 melanoma = details: 10 µM unless noted
HCT-15 colon = details: 10 µM
HT29 colon = details: 10 µM unless noted
SNB-75 CNS = details: 10 µM unless noted
SK-MEL-5 melanoma = details: 10 µM unless noted
LOX IMVI melanoma = details: 10 µM unless noted
SK-MEL-2 melanoma = details: 10 µM unless noted
ACHN renal = details: 10 µM unless noted
CAKI-1 renal = details: 10 µM unless noted
A498 renal = details: 10 µM unless noted
HL-60(TB) leukemia = details: 10 µM unless noted
MOLT-4 leukemia = details: 10 µM
OVCAR-8 ovarian = details: 10 µM unless noted
IGROV1 ovarian = details: 10 µM
HS 578T breast = details: 10 µM unless noted

Row | SMILES | growth (A549/ATCC NSCLC) | growth (DU-145 prostate) | growth (RXF 393 renal) | growth (SF-295 CNS) | growth (SF-539 CNS) | growth (UACC-257 melanoma) | growth (HCT-15 colon) | growth (HT29 colon) | growth (SNB-75 CNS) | growth (SK-MEL-5 melanoma) | growth (LOX IMVI melanoma) | growth (SK-MEL-2 melanoma) | growth (ACHN renal) | growth (CAKI-1 renal) | growth (A498 renal) | growth (HL-60(TB) leukemia) | growth (MOLT-4 leukemia) | growth (OVCAR-8 ovarian) | growth (IGROV1 ovarian) | growth (HS 578T breast)
1 | COc1ccc(OC)c(/C=C(/C)[N+](=O)[O-])c1 | 75.8% (inactive) | 6.46% (active) | -18.5% (active) | 110% (inactive) | 84.4% (inactive) | 0.553% (active) | -33.1% (active) | -29% (active) | 77.2% (inactive) | 64.6% (inactive) | -88.6% (active) | 56.4% (inactive) | -27.7% (active) | 6.25% (active) | 110% (inactive) | 62.3% (inactive) | 0.523% (active) | 13.1% (inactive) | -24.8% (active) | 70.6% (inactive)
2 | [Br][Pb]([c]1ccccc1)([c]1ccccc1)[c]1ccccc1 | -99.2% (active) | -97.5% (active) | -83.2% (active) | – | -90.6% (active) | -99% (active) | -77.8% (active) | -73.4% (active) | -100% (active) | -100% (active) | -100% (active) | -96.6% (active) | -92.8% (active) | -100% (active) | -100% (active) | -39.9% (active) | -24.4% (active) | -100% (active) | -50.9% (active) | -35.6% (active)
3 | Cc1ccc(C(=O)C2CN(C)CCC2(O)c2ccc(C)cc2)cc1 (stereo unspecified) | 104% (inactive) | 117% (inactive) | 128% (inactive) | 111% (inactive) | – | 104% (inactive) | 103% (inactive) | 113% (inactive) | 96% (inactive) | 114% (inactive) | 98.9% (inactive) | 124% (inactive) | – | 93.7% (inactive) | 94% (inactive) | 106% (inactive) | 103% (inactive) | 107% (inactive) | 124% (inactive) | 97% (inactive)
4 | O=S(=O)(F)c1ncnc2nc[nH]c12 | 98.5% (inactive) | – | 101% (inactive) | 104% (inactive) | 88.1% (inactive) | 105% (inactive) | 98.3% (inactive) | 101% (inactive) | 87.3% (inactive) | 96.2% (inactive) | 85.8% (inactive) | 85.8% (inactive) | 98.1% (inactive) | 81.4% (inactive) | 97.2% (inactive) | 97.2% (inactive) | 89.2% (inactive) | 100% (inactive) | 103% (inactive) | 77.1% (inactive)
